According to PubChem BioAssay AID2016 (NMMLSC, 2009):
About 1,700 (0.52%) of roughly 330,000 compounds were called active.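 The calls were made as follows: active = GFP response versus DMSO above a set limit, roughly screen mean plus 3 SD (cut at about 180% in these data); inconclusive = fewer than 70 cells counted for a yeast strain; inactive = the rest.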 The list comes from a sample in which actives are over-represented; it also holds similar structures and randomly drawn compounds.

Experiment: modulators of MEP2-GFP levels in yeast, primary screen, S. cerevisiae, multiplex flow cytometry, MLPCN library (AID 2016);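 also: median GFP fluorescence of the barcode-gated MEP2-GFP cells per well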
Conditions: S. cerevisiae MEP2-GFP strain, 3 h, at 10 µM, active compounds read high, 100% = DMSO control level

GFP response vs DMSO, inactive:
COc1ccc(/C=C(\C#N)c2c[nH]c3ccccc23)cc1 98.7%
COC(=O)c1ccc(-c2noc(CN(Cc3ccccn3)CC3CCCO3)n2)cc1 (stereo not drawn) 102%
COc1ccc(CNC(=O)COC(=O)C(CCSC)N2C(=O)c3ccccc3C2=O)cc1 (stereo not drawn) 106%
Cc1cc(C)c(C(N)=O)c(Cl)n1 104%
O=C(CC(n1cncn1)C(Cl)(Cl)Cl)c1ccc([N+](=O)[O-])cc1 (stereo not drawn) 91.9%
COc1ccc(Cl)cc1NC(=O)COC(=O)C(CC(C)C)N1C(=O)C2CC=CCC2C1=O (stereo not drawn) 90.8%
Cc1oc(-c2ccccc2F)nc1CS(=O)CC(=O)NCCN1CCCCC1C (stereo not drawn) 103%
CCN(C[C@H]1N[C@@](Cc2ccccc2)(C(=O)OC)[C@H]2C(=O)N(Cc3ccccc3)C(=O)[C@@H]12)C(=O)c1ccc(C)cc1 84.7%
Brc1ccc(C2CC(c3ccccc3)=Nc3ccccc3N2)cc1 (stereo not drawn) 101%
COc1cc(COCC(O)CN2CCN(Cc3ccc4c(c3)OCO4)CC2)cc(OC)c1OC (stereo not drawn) 100%
CNS(=O)(=O)c1cccc(C(=O)NC2CCCc3ccccc32)c1 (stereo not drawn) 102%
COc1ccc(CNC(=O)CN(C(=O)c2csnn2)c2cnc3ccccc3c2)cc1 102%
C=CC[C@@H](Cc1ccc(F)cc1)C(=O)OC[C@H]1CCCN1C(=O)[C@H](CC=C)CC(=O)N(CCO)Cc1ccccc1 103%
COCc1cc(=O)n2[nH]c(C)c(-c3ccccc3)c2n1 97.4%
CCN(CC)Cc1cc(C(C)=O)ccc1O 103%
CCOc1ccc(Br)cc1CSC(=N)N 103%
CCCCCn1c(=O)[nH]c2cc(C(=O)NCCCN3CCCCC3C)ccc2c1=O (stereo not drawn) 127%
COc1ccc(CNC(=O)CN2CCC(n3nnc4cc(F)ccc43)CC2)cc1 88.8%
CCOc1cc(/C=N/NC(=O)OC)ccc1OCCSc1ccc(Cl)cc1 94.9%
Cc1cccc(NC(=O)N2CCCCCC2)c1C 98.3%
COc1cccc(N(C(=O)CNC(=O)c2ccco2)C(C(=O)NC2CCCCC2)c2cccnc2)c1 (stereo not drawn) 104%
O=C(C(Cc1ccccc1)n1cccc1)N1CCN(C2CCCCC2)CC1 (stereo not drawn) 96.8%
COc1ccc(CN2CCCC(C(=O)c3ccc(Cl)cc3)C2)cc1Cn1cncn1 (stereo not drawn) 99.8%
NC(=O)COC(=O)c1ccc2c(c1)C(=O)N(Cc1ccco1)C2=O 103%
COc1cc(CO)c(C2(CO)CCCC2)cc1OC 101%
N#CC(C#N)=CN=c1ccn(Cc2ccc(Cl)cc2Cl)cc1 107%
O=C(O)c1cccc2c1C(=O)N(C1CCCC1)C2 97.4%
O=S(=O)(NCC1CN(S(=O)(=O)c2ccc3c(c2)OCCO3)C1)c1c(F)cccc1F 103%
Cn1c(CCC(=O)OCC(=O)NCc2ccccc2Cl)nc(=O)c2ccccc21 99.4%
C[C@H]1CCC(=O)N([C@H](CSc2ccccc2)Cc2ccccc2)CC1 93.7%
O=C(CCc1ccc(S(=O)(=O)N2CCOCC2)cc1)NN=C1CCCCCCC1 104%
CCn1c(=S)[nH]c2sc3c(c2c1=O)CCCCC3 106%
O=C(Nc1ccc(F)cc1)C1CCCN(S(=O)(=O)c2ccc(-n3cnnn3)cc2)C1 (stereo not drawn) 106%
O=C(N/N=C/c1cccc([N+](=O)[O-])c1)C1CC(=O)N(c2ccc(Br)cc2)C1 (stereo not drawn) 100%
Cc1ccc(C(=O)N/C(=C\c2ccco2)C(=O)N2CCSCC2)cc1C 109%
CCCN1C(=O)C(NC(C)=O)c2cc(OC)ccc21 (stereo not drawn) 107%
O=C(Nc1nccs1)c1cc(S(=O)(=O)N2CCOCC2)c(Cl)cc1Cl 97.8%
O=C(Cc1cccs1)N(CC1CCCO1)C1(C(=O)NC2CCCCC2)CCCCC1 (stereo not drawn) 88.4%
CC(C)(C)C(=O)/C(C#N)=C/c1ccc(O)cc1 95.4%
COc1ccc(CN2CCn3ncc(C(=O)Nc4ccc(Cl)cc4Cl)c3C2=O)cc1 107%
O=C(CS(=O)(=O)c1cn(Cc2ccc(Cl)cc2)c2ccccc12)N1CCOCC1 91.9%
CCOCCOC(=O)C1=C(C)NC(=O)NC1c1ccc2c(c1)OCO2 (stereo not drawn) 111%
C[N+](C)(C)CCNC(=O)c1cc[n+](Cc2ccccc2)c(/C=N/O)c1 104%
Cc1cccc(C)c1NC(=O)CS(=O)CC(=O)N1CCN(c2ccccc2)CC1 (stereo not drawn) 102%
CC(C)CNC(=S)NC(=O)c1ccc(Cl)cc1 100%
COc1ccc(NC(=O)CN(C)C(=O)CC2CCCCC2)cc1 102%
O=C(CSc1nnnn1-c1ccc(O)cc1)c1ccc(F)cc1 106%
C=CCc1cccc(/C=N/NC(=O)COc2ccc(-n3cnnn3)cc2)c1O 102%
Cc1ccc(CCNC(=O)c2ccc3nc4ccccc4c(=O)n3c2)cc1 112%
CC(C)(C)NC(=O)C(c1ccncc1)N(C(=O)CNC(=O)c1ccco1)c1ccc2c(c1)OCO2 (stereo not drawn) 111%
COc1ccc(CCNC(=S)N2CCN(S(=O)(=O)c3ccc(F)cc3)CC2)cc1 103%
COC(=O)CCSc1cc([N+](=O)[O-])cc2c1c(C1OCCS1)nn2-c1ccccc1 (stereo not drawn) 107%
O=C(NCCCn1ccnc1)C1CCCN(S(=O)(=O)c2cc(Cl)ccc2Cl)C1 (stereo not drawn) 106%
COc1ccc(CNC(=O)CCn2cccc2)cc1 94.3%
COc1ccc(C(=O)NC(=S)NNC(=O)c2c(-c3ccccc3)noc2C)cc1 113%
CCN1CCN(C(=O)N[C@@H](C(=O)N[C@@H]2C(=O)N3C(C(=O)O)=C(CSc4nnnn4C)CS[C@H]23)c2ccc(O)cc2)C(=O)C1=O 94.9%
CCCN(CCC)CC(O)COc1ccccc1C(=O)Nc1ccccc1 (stereo not drawn) 107%
CCC1(C)Cc2c(sc3nnn(CC(=O)Nc4ccc(Cl)cc4)c(=O)c23)CO1 (stereo not drawn) 104%
CC(CN1CCOCC1)OC(=O)c1ccc(C(C)(C)C)cc1 (stereo not drawn) 110%
CC(=N\NC(=O)c1cc(Br)ccc1O)/C(=N/O)C(=O)Nc1ccccc1 102%
O=C(CSc1ncccn1)NCCc1ccccc1 96.5%
Cc1cccc(NC(=O)c2ccc3nsnc3c2)c1C 100%
C/C(=N\NC(=O)c1cccnc1)c1ccc(-n2ccnc2)cc1 89.5%
O=C(Cn1ncc(N2CCCC2)c(Br)c1=O)c1ccc(Cl)cc1 98.2%
O=C(Cc1ccccc1)NNS(=O)(=O)c1ccc([N+](=O)[O-])cc1 94.8%
COc1ccc(C)cc1NC(=O)CN(C)S(=O)(=O)c1ccc2c(c1)n(C)c(=O)c(=O)n2C 110%
COc1ccccc1CNC(=O)COn1nnc2ccc(S(=O)(=O)N3CCOCC3)cc21 123%
CC(=O)Nc1ccc(NC(=O)COC(=O)C2CCC(C(C)(C)C)CC2)cc1 (stereo not drawn) 103%
C/C(Cl)=C\Cn1c(Nc2cccc(C)c2)nc2c1c(=O)n(C)c(=O)n2C 91.5%
O=C(Nc1cccnc1Cl)c1cc(-c2cccc(Cl)c2)on1 103%
O=C(CC12CC3CC(CC(C3)C1)C2)Nc1ccc2c(c1)COC2=O 99.2%

GFP response vs DMSO, active:
CCC1(C)Cc2c(sc3[nH]c(=S)n(Cc4ccccc4)c(=O)c23)CO1 (stereo not drawn) 234% [may fluoresce violet]
Fc1ccc(/C=N/Nc2nc(-c3cccnc3)nc3ccccc23)cc1 195%
Cc1ccc2sc(N(CCN(C)C)C(=O)/C=C/c3cccs3)nc2c1C 253% [may fluoresce violet]
FC(F)(F)Oc1ccc(-c2cn3cccnc3n2)cc1 471% [may fluoresce violet]
Cc1cccc(Nc2nc3c(S(=O)(=O)c4ccccc4)nnn3c3ccccc23)c1C 1130% [may fluoresce green]
CCSc1sc(CC)cc1C=O 210% [may fluoresce violet]
Cc1cc(C)cc(N(CC(=O)NC2CCCC2)C(=O)CCC(=O)Nc2cc(C)on2)c1 327% [may fluoresce violet]
CCn1c(/C=C/c2ccc([N+](=O)[O-])o2)nc2ccccc2c1=O 304%
O=[N+]([O-])c1cccc(/C=N/Nc2ncc(Br)cn2)c1 239%
Cc1ccc(N(C(=O)CNC(=O)c2ccco2)C(C(=O)NC2CCCC2)c2ccncc2)cc1 (stereo not drawn) 359% [may fluoresce violet]
Cn1sc(=O)c2cc(S(=O)(=O)NC3CC3)ccc21 626% [may fluoresce violet]
O=C(NNS(=O)(=O)Cc1ccccc1)c1ccc([N+](=O)[O-])cc1 796% [may fluoresce violet]
CCN1/C(=C/c2ccc3ccc(C)cc3[n+]2CC)Sc2ccccc21 351% [may fluoresce green]
CN(C)S(=O)(=O)c1cc(C(=O)Nc2ccn(C)n2)c(Cl)cc1Cl 7710% [may fluoresce green]
CCc1ccccc1NC(=O)CSc1nnc([C@@H](NC(=O)OC(C)(C)C)C(C)CC)o1 (stereo partly drawn) 193% [may fluoresce violet]
COc1ccc(OCc2ccc(-c3nc4ccccc4c(=O)n3N)o2)cc1 249% [may fluoresce violet]
Cc1ccc(C(=O)Nc2c(C#N)c(C)c(C)n2Cc2ccccc2)cc1 364% [may fluoresce violet]
